Measured values reported in ChEMBL document CHEMBL1961873, “Compounds: GSK PKIS; Assays: Nanosyn kinase panel” (2012).

Legend:
[1] = target: Dual specificity protein kinase CLK3 (Homo sapiens) (UniProt P49761); details: at 1 µM;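 note: each value is the mean inhibition of CLK3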
[2] = target: Dual specificity tyrosine-phosphorylation-regulated kinase 1A (Homo sapiens) (UniProt Q13627); details: at 0.1 µM
[3] = target: Dual specificity tyrosine-phosphorylation-regulated kinase 1A (Homo sapiens) (UniProt Q13627); details: at 1 µM
[4] = target: Dual specificity tyrosine-phosphorylation-regulated kinase 1B (Homo sapiens) (UniProt Q9Y463); details: at 0.1 µM
[5] = target: Dual specificity tyrosine-phosphorylation-regulated kinase 1B (Homo sapiens) (UniProt Q9Y463); details: at 1 µM
[6] = target: T1, Dual specificity tyrosine-phosphorylation-regulated kinase 2 (Homo sapiens) (UniProt Q92630); details: at 0.1 µM
T1 sequence (whole entry): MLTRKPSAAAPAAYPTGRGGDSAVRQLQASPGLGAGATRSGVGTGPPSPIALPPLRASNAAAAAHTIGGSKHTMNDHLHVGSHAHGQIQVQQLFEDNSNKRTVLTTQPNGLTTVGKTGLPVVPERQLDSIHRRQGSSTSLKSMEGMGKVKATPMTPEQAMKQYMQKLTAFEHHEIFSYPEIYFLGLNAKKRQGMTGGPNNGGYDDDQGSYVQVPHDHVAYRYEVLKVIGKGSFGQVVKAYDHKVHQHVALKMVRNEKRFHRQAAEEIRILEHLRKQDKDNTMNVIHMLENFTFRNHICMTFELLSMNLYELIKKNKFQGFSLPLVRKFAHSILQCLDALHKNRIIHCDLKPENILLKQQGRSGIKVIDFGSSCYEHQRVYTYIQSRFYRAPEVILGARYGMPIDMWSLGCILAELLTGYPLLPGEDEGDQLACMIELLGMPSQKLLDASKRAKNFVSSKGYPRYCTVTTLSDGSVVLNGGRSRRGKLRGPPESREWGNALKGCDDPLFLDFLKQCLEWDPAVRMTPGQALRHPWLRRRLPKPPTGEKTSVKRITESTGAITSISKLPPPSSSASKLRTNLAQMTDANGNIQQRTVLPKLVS

[7] = target: T1, Dual specificity tyrosine-phosphorylation-regulated kinase 2 (Homo sapiens); details: at 1 µM
[8] = target: Glycogen synthase kinase-3 alpha (Homo sapiens) (UniProt P49840); details: at 0.1 µM
[9] = target: Glycogen synthase kinase-3 alpha (Homo sapiens) (UniProt P49840); details: at 1 µM
[10] = target: Glycogen synthase kinase-3 beta (Homo sapiens) (UniProt P49841); details: at 0.1 µM
[11] = target: Glycogen synthase kinase-3 beta (Homo sapiens) (UniProt P49841); details: at 1 µM
[12] = target: Homeodomain-interacting protein kinase 1 (Homo sapiens) (UniProt Q86Z02); details: at 0.1 µM
[13] = target: Homeodomain-interacting protein kinase 1 (Homo sapiens) (UniProt Q86Z02); details: at 1 µM
[14] = target: T2, Homeodomain-interacting protein kinase 4 (Homo sapiens) (UniProt Q8NE63); details: at 0.1 µM
T2 sequence (whole entry): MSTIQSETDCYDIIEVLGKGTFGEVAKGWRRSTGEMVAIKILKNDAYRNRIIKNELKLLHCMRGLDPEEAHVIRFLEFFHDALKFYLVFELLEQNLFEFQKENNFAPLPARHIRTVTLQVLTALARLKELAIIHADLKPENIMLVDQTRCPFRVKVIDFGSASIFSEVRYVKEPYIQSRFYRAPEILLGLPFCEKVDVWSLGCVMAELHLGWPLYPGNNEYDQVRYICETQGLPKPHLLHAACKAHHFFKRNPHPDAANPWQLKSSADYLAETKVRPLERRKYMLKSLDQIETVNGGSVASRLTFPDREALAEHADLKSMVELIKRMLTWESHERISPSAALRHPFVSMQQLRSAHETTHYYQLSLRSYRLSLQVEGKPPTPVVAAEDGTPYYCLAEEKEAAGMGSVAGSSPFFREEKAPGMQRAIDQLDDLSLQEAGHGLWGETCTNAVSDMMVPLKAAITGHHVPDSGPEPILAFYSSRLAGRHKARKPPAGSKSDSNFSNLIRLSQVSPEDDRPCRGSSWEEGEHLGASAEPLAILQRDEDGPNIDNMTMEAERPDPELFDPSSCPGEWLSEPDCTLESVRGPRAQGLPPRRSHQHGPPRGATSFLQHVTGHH

[15] = target: T2, Homeodomain-interacting protein kinase 4 (Homo sapiens); details: at 1 µM
[16] = target: Mitogen-activated protein kinase 9 (Homo sapiens) (UniProt P45984); details: at 0.1 µM
[17] = target: Mitogen-activated protein kinase 9 (Homo sapiens) (UniProt P45984); details: at 1 µM
[18] = target: Mitogen-activated protein kinase 1 (Homo sapiens) (UniProt P28482); details: at 0.1 µM
[19] = target: Mitogen-activated protein kinase 1 (Homo sapiens) (UniProt P28482); details: at 1 µM
[20] = target: Mitogen-activated protein kinase 3 (Homo sapiens) (UniProt P27361); details: at 0.1 µM;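 note: each value is a mean inhibition figure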
Sequence of Mitogen-activated protein kinase 3 (Homo sapiens) (P27361 whole entry): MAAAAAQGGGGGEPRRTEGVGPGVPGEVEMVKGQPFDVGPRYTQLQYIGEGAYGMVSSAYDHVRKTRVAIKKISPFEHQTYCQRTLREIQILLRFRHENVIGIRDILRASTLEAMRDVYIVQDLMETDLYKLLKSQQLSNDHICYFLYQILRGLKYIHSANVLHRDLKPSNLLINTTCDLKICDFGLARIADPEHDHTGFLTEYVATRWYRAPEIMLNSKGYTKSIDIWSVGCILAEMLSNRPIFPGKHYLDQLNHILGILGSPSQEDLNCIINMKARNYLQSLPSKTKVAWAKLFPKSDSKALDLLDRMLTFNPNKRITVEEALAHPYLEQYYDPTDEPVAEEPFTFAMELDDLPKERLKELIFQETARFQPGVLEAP

Sequence of Homeodomain-interacting protein kinase 1 (Homo sapiens) (Q86Z02 whole entry, looked up): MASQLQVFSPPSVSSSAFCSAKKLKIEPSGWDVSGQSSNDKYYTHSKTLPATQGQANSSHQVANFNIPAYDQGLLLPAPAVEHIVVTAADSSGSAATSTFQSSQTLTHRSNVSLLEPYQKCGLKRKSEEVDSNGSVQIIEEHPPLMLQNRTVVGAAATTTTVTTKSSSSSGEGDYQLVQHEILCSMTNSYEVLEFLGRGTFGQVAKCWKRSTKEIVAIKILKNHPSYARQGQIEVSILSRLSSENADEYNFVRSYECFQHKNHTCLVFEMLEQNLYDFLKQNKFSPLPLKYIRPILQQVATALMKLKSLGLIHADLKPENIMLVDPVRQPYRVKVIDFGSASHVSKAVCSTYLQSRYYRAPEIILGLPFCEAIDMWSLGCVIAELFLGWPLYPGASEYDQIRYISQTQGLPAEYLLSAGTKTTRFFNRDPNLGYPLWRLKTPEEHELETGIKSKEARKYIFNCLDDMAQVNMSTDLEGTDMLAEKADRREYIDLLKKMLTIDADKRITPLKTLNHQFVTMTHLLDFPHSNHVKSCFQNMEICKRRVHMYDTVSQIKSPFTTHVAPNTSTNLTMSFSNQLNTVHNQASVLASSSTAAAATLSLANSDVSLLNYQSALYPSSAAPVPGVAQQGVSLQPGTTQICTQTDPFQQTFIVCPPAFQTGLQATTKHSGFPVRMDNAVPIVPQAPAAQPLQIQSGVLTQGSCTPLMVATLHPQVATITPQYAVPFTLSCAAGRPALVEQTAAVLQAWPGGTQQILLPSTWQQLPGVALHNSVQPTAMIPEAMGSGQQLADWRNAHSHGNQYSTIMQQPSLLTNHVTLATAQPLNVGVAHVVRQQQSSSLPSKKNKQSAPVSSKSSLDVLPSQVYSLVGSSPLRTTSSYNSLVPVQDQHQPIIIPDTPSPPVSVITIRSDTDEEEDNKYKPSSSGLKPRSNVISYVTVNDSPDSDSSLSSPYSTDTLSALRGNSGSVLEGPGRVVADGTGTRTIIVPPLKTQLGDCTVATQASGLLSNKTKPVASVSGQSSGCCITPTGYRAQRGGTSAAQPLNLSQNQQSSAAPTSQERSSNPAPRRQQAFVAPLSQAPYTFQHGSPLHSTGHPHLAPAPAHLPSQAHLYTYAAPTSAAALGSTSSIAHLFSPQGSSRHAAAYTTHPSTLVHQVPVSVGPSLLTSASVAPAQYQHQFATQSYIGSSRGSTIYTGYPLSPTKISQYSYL
Sequence of Mitogen-activated protein kinase 1 (Homo sapiens) (P28482 whole entry): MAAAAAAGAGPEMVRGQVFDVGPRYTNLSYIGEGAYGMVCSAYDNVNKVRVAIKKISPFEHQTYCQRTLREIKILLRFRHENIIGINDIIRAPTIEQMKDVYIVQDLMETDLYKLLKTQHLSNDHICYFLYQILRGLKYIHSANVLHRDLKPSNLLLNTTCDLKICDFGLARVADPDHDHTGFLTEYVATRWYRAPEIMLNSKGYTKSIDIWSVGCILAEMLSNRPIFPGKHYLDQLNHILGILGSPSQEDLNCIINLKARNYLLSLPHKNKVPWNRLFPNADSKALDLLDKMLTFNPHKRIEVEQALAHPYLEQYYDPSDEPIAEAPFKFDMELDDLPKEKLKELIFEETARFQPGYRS
Sequence of Dual specificity tyrosine-phosphorylation-regulated kinase 1B (Homo sapiens) (Q9Y463 whole entry, looked up): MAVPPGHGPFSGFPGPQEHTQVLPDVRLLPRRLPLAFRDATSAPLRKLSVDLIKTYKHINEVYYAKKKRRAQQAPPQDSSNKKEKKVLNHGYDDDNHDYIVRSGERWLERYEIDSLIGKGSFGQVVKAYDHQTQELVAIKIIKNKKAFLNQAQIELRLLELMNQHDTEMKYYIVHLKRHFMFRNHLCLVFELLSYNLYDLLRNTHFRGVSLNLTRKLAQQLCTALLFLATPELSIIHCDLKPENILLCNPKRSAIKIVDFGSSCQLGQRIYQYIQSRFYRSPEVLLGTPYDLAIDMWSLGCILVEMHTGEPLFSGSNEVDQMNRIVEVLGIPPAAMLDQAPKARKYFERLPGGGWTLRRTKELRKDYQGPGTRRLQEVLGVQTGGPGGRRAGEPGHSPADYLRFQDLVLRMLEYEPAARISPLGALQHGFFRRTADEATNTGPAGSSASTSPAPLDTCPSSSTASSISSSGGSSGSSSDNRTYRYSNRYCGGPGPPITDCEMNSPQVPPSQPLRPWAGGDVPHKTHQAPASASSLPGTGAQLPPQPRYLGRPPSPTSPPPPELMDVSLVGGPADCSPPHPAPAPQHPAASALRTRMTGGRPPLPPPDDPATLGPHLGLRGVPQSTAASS
Sequence of Glycogen synthase kinase-3 alpha (Homo sapiens) (P49840 2-483 limits assumed): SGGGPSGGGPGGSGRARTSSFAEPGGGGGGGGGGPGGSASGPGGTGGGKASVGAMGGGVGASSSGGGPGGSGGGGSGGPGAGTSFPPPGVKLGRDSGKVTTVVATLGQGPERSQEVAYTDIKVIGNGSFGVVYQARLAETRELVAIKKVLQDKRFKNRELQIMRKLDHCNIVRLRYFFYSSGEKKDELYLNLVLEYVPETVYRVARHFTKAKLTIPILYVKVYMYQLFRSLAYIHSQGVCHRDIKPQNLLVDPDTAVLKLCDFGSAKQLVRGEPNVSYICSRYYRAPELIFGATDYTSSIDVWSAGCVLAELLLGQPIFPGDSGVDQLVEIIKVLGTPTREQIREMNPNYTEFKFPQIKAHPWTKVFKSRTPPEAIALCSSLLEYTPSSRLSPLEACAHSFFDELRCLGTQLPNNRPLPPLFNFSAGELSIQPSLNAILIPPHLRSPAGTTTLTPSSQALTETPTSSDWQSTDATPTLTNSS
Sequence of Dual specificity protein kinase CLK3 (Homo sapiens) (P49761 whole entry, looked up): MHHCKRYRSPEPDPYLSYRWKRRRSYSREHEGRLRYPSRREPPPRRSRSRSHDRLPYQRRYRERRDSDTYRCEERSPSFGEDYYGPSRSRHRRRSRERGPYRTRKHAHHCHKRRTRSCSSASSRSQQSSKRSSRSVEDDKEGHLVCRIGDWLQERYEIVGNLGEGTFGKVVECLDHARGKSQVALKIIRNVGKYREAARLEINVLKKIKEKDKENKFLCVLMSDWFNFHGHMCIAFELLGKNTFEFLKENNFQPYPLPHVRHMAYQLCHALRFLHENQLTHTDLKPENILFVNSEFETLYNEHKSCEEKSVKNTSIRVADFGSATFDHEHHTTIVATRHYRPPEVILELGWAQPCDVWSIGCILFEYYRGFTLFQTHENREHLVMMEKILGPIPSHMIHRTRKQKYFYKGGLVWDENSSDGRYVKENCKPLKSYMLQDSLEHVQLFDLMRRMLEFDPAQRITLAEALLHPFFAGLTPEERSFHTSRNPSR
Sequence of Mitogen-activated protein kinase 9 (Homo sapiens) (P45984 whole entry, looked up): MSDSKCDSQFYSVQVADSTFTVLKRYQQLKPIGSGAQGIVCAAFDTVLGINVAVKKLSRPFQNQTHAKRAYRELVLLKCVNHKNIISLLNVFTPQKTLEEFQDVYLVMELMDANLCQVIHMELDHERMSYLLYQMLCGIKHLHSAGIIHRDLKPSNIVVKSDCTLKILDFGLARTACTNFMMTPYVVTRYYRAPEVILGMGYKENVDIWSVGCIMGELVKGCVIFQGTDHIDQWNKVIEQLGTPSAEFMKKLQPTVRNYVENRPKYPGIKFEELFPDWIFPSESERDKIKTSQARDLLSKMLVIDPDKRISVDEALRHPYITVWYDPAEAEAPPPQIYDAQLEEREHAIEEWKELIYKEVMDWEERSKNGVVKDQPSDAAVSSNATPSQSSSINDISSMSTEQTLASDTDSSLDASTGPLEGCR
Sequence of Glycogen synthase kinase-3 beta (Homo sapiens) (P49841 whole entry, looked up): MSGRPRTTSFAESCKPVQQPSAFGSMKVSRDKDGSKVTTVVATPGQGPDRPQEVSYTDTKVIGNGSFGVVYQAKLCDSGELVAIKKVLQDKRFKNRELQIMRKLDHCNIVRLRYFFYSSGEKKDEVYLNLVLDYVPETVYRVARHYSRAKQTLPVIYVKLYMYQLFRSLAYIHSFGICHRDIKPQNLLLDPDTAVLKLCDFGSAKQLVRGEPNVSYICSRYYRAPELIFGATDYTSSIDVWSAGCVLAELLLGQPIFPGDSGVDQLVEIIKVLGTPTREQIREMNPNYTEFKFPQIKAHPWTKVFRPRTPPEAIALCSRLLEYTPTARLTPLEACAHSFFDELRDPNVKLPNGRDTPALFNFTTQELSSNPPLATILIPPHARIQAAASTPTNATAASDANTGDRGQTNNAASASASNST

Structure (SMILES)	inhibition [1] [%]	inhibition [2] [%]	inhibition [3] [%]	inhibition [4] [%]	inhibition [5] [%]	inhibition [6] [%]	inhibition [7] [%]	inhibition [8] [%]	inhibition [9] [%]	inhibition [10] [%]	inhibition [11] [%]	inhibition [12] [%]	inhibition [13] [%]	inhibition [14] [%]	inhibition [15] [%]	inhibition [16] [%]	inhibition [17] [%]	inhibition [18] [%]	inhibition [19] [%]	inhibition [20] [%]
NCc1ccc(-c2nc(-c3ccc(Cl)c(O)c3)c(-c3ccncc3)[nH]2)cc1	3.14	3.51	3.85	4.36	3.42	0.33	0.81	4.59	32.5	16.9	65.4	0.11	5.53	0.99	8.45	4.51	15.8	-0.32	0.67	0.94
Cc1cc(O)cc(C)c1/C=C/c1cncc(-c2nn[nH]n2)c1	-1.62	1.17	2.98	-1.94	-1.27	2.24	3.95	-2.04	3.03	-2.15	2.36	-4.42	-1.96	1.12	3.32	7.47	9.2	4.59	5.51	4.38
N#Cc1c(NC(=O)c2cccc3ccccc23)sc2c1CCCC2	1.09	1.07	4.31	0.47	1.43	1.86	2.69	5.51	6.65	3.72	6.89	-2.43	1.91	-1.01	2.45	6.07	25.4	2.02	3.91	-0.53
Nc1nc(-c2ccc3c(c2)C(=Cc2cc(Br)c(O)c(Br)c2)C(=O)N3)cs1	2.88	1.71	4.89	1.38	3.44	-2.46	-0.96	0.62	4.94	0.83	4.42	-1.1	4.76	0.92	11.3	-3.8	-4.58	-2.57	-2.89	-0.09
CC1=C(C(=O)Nc2ccc3[nH]ncc3c2)C(c2ccc(Cl)c(Cl)c2)CC(=O)N1 (stereo unspecified)	2.49	-0.12	3.73	0.77	3.21	1.35	2.88	0.15	4.5	-0.24	4.85	0.46	-2.51	1	4.37	1.22	2.79	3.85	27.4	2.47
Cc1ccc(NC(=O)c2ccnc(N3CCCC3)c2)cc1-c1ccc(C(=O)NCC2CC2)cc1	-1.68	0.13	4	-2.86	-0.97	2.77	3.11	1.33	5.65	0.07	3.68	-4.3	-2.16	-1.31	2.09	2.66	6.82	4.25	6.09	2.96
Nc1ncnc2occ(-c3ccc(NC(=O)Nc4cccc(C(F)(F)F)c4)cc3)c12	–	3.42	6.79	-0.28	1.94	3.2	2.85	3.15	9.54	2.89	11	5.73	37.4	67.4	78.3	3.31	14.5	4.78	6.77	4.22
CN(C)c1cc2c(Nc3ccc4nc(Cc5ccccc5)[nH]c4c3)ncnc2cn1	3	4.46	6.18	1.66	2.67	3.79	5.25	2.41	4.97	1.6	2.68	0.23	2.19	2.51	4.06	10.2	1.8	4.86	6.26	3.48
COc1cc2ncn(-c3cc(O[C@@H](C)c4ccccc4Cl)c(C(N)=O)s3)c2cc1OC	2.08	4.47	8.19	-0.84	5.29	2.62	3.36	3.02	6.38	2.25	5.97	-0.99	4.95	2.88	22.1	2.45	8.24	5.66	6.55	4.78
CNC(=O)c1cncc(/C=C/c2c(Cl)cccc2Cl)c1	-3.4	-1.12	-1.12	-1.13	3.55	3.17	6.98	-0.55	3.81	-1.21	1.92	-2.63	4.11	1.25	7.87	4.08	10.1	5	4.6	5.34
CS(=O)(=O)CCNCc1ccc(-c2ccc3ncnc(Nc4ccc(OCc5cccc(F)c5)c(C(F)(F)F)c4)c3c2)o1	0.98	2.19	1.7	-1.48	-1.44	2.83	3.42	1.48	0.2	0.25	-0.18	-1.8	-2.73	-1.19	-0.51	5.87	4.78	5.04	5.42	2.83
CC(=O)Nc1cccc(C#Cc2cncnc2Nc2ccc(OCc3cccc(F)c3)c(Cl)c2)n1	-0.85	-0.63	-0.35	1.51	2.18	-0.79	-0.95	0.36	1.39	1.37	3.63	1.74	3.28	0.85	1.32	-0.98	-1.17	-0.75	-1.7	-0.64
COC(=O)Nc1nc2cc(Oc3cccc(NC(=O)Nc4cc(C(F)(F)F)ccc4F)c3)ccc2[nH]1	0.16	-0.01	2.54	-0.21	1.68	-0.32	-0.02	1.75	7.54	0.73	6.36	-3.75	-1.32	-1.03	11.4	2.79	1.58	-0.65	0.3	-0.17
O=C1NC(=O)C(c2ccc(Cl)cc2)=C1Nc1ccc(Cl)c(C(=O)O)c1	4.58	3.92	17.2	3.26	8.51	-2.12	-1.19	21.4	72.1	–	–	2.13	4.29	1.76	1.98	0.98	5.72	–	-5.59	-1.99
COc1ccc(-c2coc3ncnc(N)c23)cc1	1.54	3.61	19.2	-0.37	5.22	3.83	4.61	2.73	3.86	0.71	2.62	-1.54	0.23	-1.26	0.51	4.38	5.45	4.53	6.4	5.16
O=C1NC(=O)C(c2cccc(Cl)c2)=C1Nc1ccc(O)c(Cl)c1	5.01	2.08	17.3	1.51	8.29	1	0.69	–	–	–	–	-2.68	1.28	-1.68	0.62	3.34	1.38	-0.66	1.91	2.05
O=C1NC(=O)C(N2CCc3ccccc32)=C1c1ccc(Cl)cc1	2.44	3.12	4.67	0.13	1.08	3.3	3.36	3.79	14	–	–	0.01	1.33	-0.41	2.92	3.51	5.32	3.12	5.91	5.26
COc1ccc(COc2ccc(Cc3cnc(N)nc3N)cc2OC)cc1	-0.53	1.44	0.52	4	2.57	-0.01	0.42	1.37	0.34	0.96	–	-1.6	0.13	2.52	4.49	0.2	0.51	-1.03	-0.13	0.6
CCn1c(-c2nonc2N)nc2ccncc21	0.52	0.1	2.88	-0.02	0.71	1.94	2.17	0.52	7.82	0.08	5.32	-3.19	0.47	-0.89	-0.65	3.39	2.53	13.4	1.62	2.94
O=C(Nc1n[nH]c2nc(-c3ccco3)c(Br)cc12)C1CC1	2.72	1.71	4.33	0.48	3.25	3.03	4.31	36.9	80.6	–	–	-1.07	3.67	0.54	2.1	2.66	3.7	-0.07	5.13	5.33
NS(=O)(=O)c1cccc(-c2ccc3c(NC(=O)C4CC4)n[nH]c3c2)c1	1.36	2.96	3.42	2.16	3.65	-1.18	-0.6	1.01	3.15	–	–	-0.23	0.61	0.1	1.04	-7.07	-5.26	-2.53	-5.17	0.73
CCn1c(-c2nonc2N)nc2cncc(C(=O)N3CC[C@H](N)C3)c21	1.82	12.7	49.4	7.9	44.4	15	59.5	3.29	19.3	2.36	12.1	1.36	8.14	0.99	3	8.24	9.12	4.87	7.62	3.48
O=C1NC(=O)C(c2ccccc2Cl)=C1Nc1cccc(O)c1	21.8	8.06	38.5	2.78	15.2	3.09	2.96	–	–	–	–	1.81	7.57	0.96	3.38	2.21	2.41	2.64	2.43	2.98
COc1ccccc1Nc1ncc(-c2ccccc2)o1	0.51	2.5	3.38	-1.91	-1.3	4.18	3.04	2.25	3.92	2.57	2.74	-3.68	0.57	-0.52	0.15	4.12	3.07	5.93	6.15	4.06
Nc1ncnc2occ(-c3ccc(NC(=O)Nc4cc(C(F)(F)F)cc(C(F)(F)F)c4)cc3)c12	1.36	0.09	2.4	0.19	1.76	1.71	2.18	1.22	5.65	1.08	7.52	0.45	11.7	14.4	63.3	2.13	6.77	2.73	1.95	0.6
CS(=O)(=O)CCNCc1nc(-c2ccc3ncnc(Nc4ccc(F)c(Cl)c4)c3c2)cs1	0.43	0.63	1.24	0.27	1.63	0.37	2.12	1.3	3.03	1.2	1.99	1.07	5.32	3.32	18.8	1.61	4.55	4.72	5.04	1.63
CS(=O)(=O)CCNCc1ccc(-c2ccc3ncnc(Nc4ccc(OCc5ccccc5)c(Cl)c4)c3c2)o1	-0.47	2.24	1.73	1.31	2.67	-0.23	1.41	1.58	4.24	2.15	3.95	-2.41	2.91	4.33	7.49	-0.54	1.16	2.06	1.18	1.84
